Only some compounds are listed: those with a hit (about 20% of all), similar ones and a draw of the others.
Shiga inhibitor = inhibitors of Shiga toxin in Vero cells; inhibition, % at 38.7 µM; 290,000 compounds, 9.2% hits; Vero cells, Shiga toxin protein synthesis inhibition reporter; AID 2315; in the data active = inhibition mostly above about 28%, no sharp cut-off; inactive = mostly below about 43%
CHX counter = affects cycloheximide protein synthesis inhibition readout, counter-screen; cell reporter, cycloheximide protein synthesis inhibition counterscreen; max response, %; 300,000 compounds, 12% hits; in the data active = max response mostly above about 13%, no sharp cut-off; inactive = mostly below about 14%; note: read at 38.3 µM for the half of the compounds with a filed dose
HCMV inh = blocks human cytomegalovirus replication; HFF cells, HCMV-luciferase reporter, 72 h; active compounds read low; activity change, negative = inhibition, % at 57.5 µM; 410,000 compounds, 4.5% hits; AID 1259415; in the data active = activity change below about -60%; inconclusive = no clear call, values can overlap the other calls; inactive = above about -39%
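Cell-based, HFFs, 1000 cells/well, 16 h 37C; cpds in DMSO + HCMV-luc, MOI 1 PFU/cell; 72 h 37C; OneGlo luminescence after 5 min RT; norm. to buffer vs Salinomycin 10uM.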
Pf growth 48h = inhibits P. falciparum growth in the first generation, 48 h; 310,000 compounds, 5.9% hits; AID 504832; Potency, µM (doses to about 28.7 µM), hits mostly inhibitors; P. falciparum luciferase growth in erythrocytes, 48 h
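Luminescence readout; reporter = integrated firefly luciferase in P. falciparum. RBC culture at 2% hematocrit, 0.1% parasitemia final, 37 C/5% CO2; decreased signal taken as growth inhibition.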
Pf growth 96h = P. falciparum growth inhibition at 96 hour, primary screen for plastid delayed-death inhibitors. P. falciparum luciferase reporter growth, 96 h. Potency, µM (titrated, usually from 28.7 µM), usual class: inhibitors. 320,000 compounds, 6.9% hits
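Erythrocytes infected with luciferase-expressing P. falciparum were dispensed at 2% hematocrit and 0.05% parasitemia (final), then incubated with compounds 96 hours at 37 C in 5% CO2. Luminescence after detection reagent addition reported growth.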
Numbers stand for hits; i = inactive; ? = inconclusive; nt = no result shown; [ ] = remark or other dose. Unless noted, calls come from the whole dose curve; as a rule, active = well fitted inhibition curve with a large enough effect; inconclusive = small, poorly fitted or top-dose-only effect, or another doubt; inactive = no such curve, though single readings can be large or run the other way.

SMILES	Shiga inhibitor	CHX counter	HCMV inh	Pf growth 48h	Pf growth 96h
CCCCN(C)C(=O)c1nc2ccccn2c1CN1CCSCC1	i	i	i	i	i
CCOC(=O)/C=c1\s/c(=C\c2ccc3cc(OC)ccc3c2)c(=O)n1CC(=O)NCc1ccc2c(c1)OCO2	i	i	-100	?	?
COc1cccc(CN2CCN(Cc3cccc(Oc4ccccc4)c3)CC2)c1OC	i	i	i	i	i
Cc1ccc(SCCC(=O)NC(C)C)cc1	i	i	i	i	i
Cc1cc(Br)cn2c(Cc3ccccc3)c(-c3ccc(C#N)cc3)nc12	nt	nt	i	nt	nt
COc1ccc(-c2noc(-c3ccco3)n2)cc1OC	139	43	i	i	?
CCC(=O)Nc1ccc2oc(-c3cccnc3)nc2c1	47.5	34.7	i	i	i
COc1cccc(NC(=O)CCC(=O)Nc2cccc(OC)c2)c1	i	i	i	i	i
Nc1c(N=Nc2cccc(Cl)c2)c(=O)[nH]n1-c1ccccc1	i	i	i	i	i
Cc1ccc(C)c(S(=O)(=O)N2CCN(C(=O)c3cc(-c4cccs4)nn3-c3ccccc3)CC2)c1	nt	nt	?	7.38µM	13.1µM
COc1ccc(CNC(=O)C(C)OC(=O)c2cccs2)cc1 (stereo not drawn)	i	i	i	i	i
COc1ccc(-c2cnnc(N/N=C/c3ccc(O)c(O)c3)n2)cc1	i	30	i	1.7µM	i
Cc1ccc(NC(=O)c2cccc3c2C(=O)N(C2CCCCC2)C3)c(Cl)c1	i	i	nt	?	4.7µM
CN(c1ccccc1)c1ccc(/C=N/N2CCOCC2)cc1	60.6	84.2	i	i	i
O=C(COC(=O)Cc1ccccc1[N+](=O)[O-])NCC1CCCCC1	i	i	i	i	i
CCN(CC(=O)Nc1ccc(NC(C)=O)cc1)C(=O)c1cc2ccccc2oc1=O	nt	nt	i	i	i
N#Cc1ccc(C(=O)NCC(c2ccco2)N2CCCC2)cc1 (stereo not drawn)	i	i	i	i	?
O=C(Cn1c(=O)oc2cc(S(=O)(=O)N3CCCCCC3)ccc21)Nc1ccc(F)cc1F	nt	nt	i	nt	nt
Fc1ccccc1COc1ccc(C(=S)N2CCCC2)cc1	116	34	i	i	?
Cc1ccccc1C(=O)N1CCC[C@@H]1C(=O)N1CCC[C@H]1C(=O)NCc1ccncc1	nt	nt	i	nt	nt
COc1ccccc1Nc1nc(NCCC(C)C)nc(N)c1[N+](=O)[O-]	i	i	?	3.7µM	?
Cc1ccc(C(=O)COC(=O)CCN2C(=O)C3C4C=CC(C5CC45)C3C2=O)cc1 (stereo not drawn)	i	i	?	i	i
CCN(C(=O)CSc1nnc(-c2cc(OC)c(OC)c(OC)c2)o1)c1ccccc1	nt	nt	i	nt	nt
Cc1c(NS(=O)(=O)c2ccccc2)ccc([N+](=O)[O-])c1Cl	nt	nt	-65	nt	nt
Cc1ccccc1C(=O)N1CCC(C(=O)OCc2nc(N)nc(Nc3ccccc3)n2)CC1	nt	nt	i	?	13.1µM
SMILES	Shiga inhibitor	CHX counter	HCMV inh	Pf growth 48h	Pf growth 96h
S=C(c1ccco1)N1CCOCC1	nt	nt	i	nt	nt
CCCCC(=O)NC(c1cccc([N+](=O)[O-])c1)c1ccc2cccnc2c1O (stereo not drawn)	nt	nt	-103	nt	nt
CC[C@@]12C(=O)N(c3cccc(F)c3)C(=O)N1[C@H](c1ccc(OC)cc1)[C@@H]1C(=O)N(C(C)(C)C)C(=O)[C@@H]12	nt	nt	i	?	?
O=C(Nc1ccc(NC(=O)c2cccs2)cc1)c1ccco1	i	31	i	nt	i
Cc1c(C(=O)N(C)Cc2ccccc2)sc2nc(-c3ccc(F)cc3)cn12	nt	nt	-82	nt	nt
COc1ccc(C(=O)/C=C/c2ccccc2OC)c(OC(=O)c2ccc([N+](=O)[O-])cc2)c1	nt	nt	i	nt	nt
O=C(CC1CCCCC1)NCc1ccc(Cl)cc1	nt	27	i	i	?
COC(C[C@@H](O)[C@@H](C)[C@H](O)COCc1ccccc1)OC	i	i	i	i	?
COC(=O)c1ccccc1NC(=O)COC(=O)c1ccc(C)c(NC(=O)c2ccco2)c1	i	i	i	2.33µM	2.33µM
CCNC(=O)C1CCCN(C(=O)c2ccc(C(=O)OC)cc2)CC1 (stereo not drawn)	nt	nt	i	nt	nt
COc1ccc(Nc2nnc(-c3ccc4c(c3)OCO4)o2)cc1	nt	nt	i	nt	nt
Cc1cc(C)cc(NC2=C(c3ccccc3)C(=O)c3ccccc32)c1	nt	nt	i	nt	nt
CCCN1C(=O)/C(=C/c2nc3ccccc3c(=O)[nH]2)c2cc(C)ccc21	i	11	i	?	?
CCCCOc1ccccc1NC(=O)Cn1c(-c2nonc2N)nc2ccccc21	i	i	-78	i	nt
O=C(O)c1cc(NC(=O)c2ccc3c(c2)C(=O)N(Cc2ccccc2)C3=O)cc(C(=O)O)c1	i	i	i	i	i
O=C(Cc1cccs1)N1CCN(c2nc(-c3ccc(Cl)cc3)cs2)CC1	i	i	-108.1	i	i
CSc1ccccc1NC(=O)c1noc(C)c1[N+](=O)[O-]	i	i	i	i	i
CN(C)S(=O)(=O)c1cccc(C(=O)NCC(=O)NC2CCN(Cc3ccccc3)CC2)c1	i	i	i	i	i
CCOC(=O)C1CCCN(c2c(Nc3cc(C)cc(C)c3)c(=O)c2=O)C1 (stereo not drawn)	i	i	i	nt	9.28µM
NS(=O)(=O)c1ccc(NC(=O)CSc2ncn[nH]2)cc1	i	i	i	i	i
CC(C)C(NC(=O)c1ccc(Cl)cc1)C(=O)NC1=NCCS1 (stereo not drawn)	i	i	i	nt	nt
Cc1nnc(SCc2ccccc2F)n1NCc1cccs1	i	24	i	i	nt
CC(CC(=O)Nc1ccccc1)NCCCN1CCCC1=O (stereo not drawn)	i	i	?	i	i
CC(C)COc1ccc(C(=O)Nc2ncn[nH]2)cc1	i	i	i	i	i
O=c1c2c([nH]c3ccc(Br)cc13)CCCC2	i	i	i	0.33µM	i
SMILES	Shiga inhibitor	CHX counter	HCMV inh	Pf growth 48h	Pf growth 96h
Nc1[nH]c(N=NC(=O)c2ccc(Cl)cc2)c2ccccc12	95	32	i	i	?
COc1ccc(CN(C(=O)c2ccco2)c2ccc(Br)cc2)cc1OC	i	i	i	?	i[5.75 µM]
O=C1COc2ccc(C(=O)COC(=O)CNS(=O)(=O)c3cccc(F)c3)cc2N1	nt	nt	i	i	i
C=C1SC(Nc2c(C)cc(C)cc2C)=NC12CCCCC2	i	i	-88.6	1.65µM	?
O=C(Cc1ccccc1)Nc1ccccc1C(=O)O	76	35	i	nt	i
CCCOc1nc(SCCC)nc2c1cnn2-c1ccccc1	i	i	i	?	?
CC1Cc2cc(S(=O)(=O)N3CCC(C(N)=O)CC3)ccc2N1C(=O)C1CC1 (stereo not drawn)	i	i	i	i	12µM
CCOc1ccc(C2C=C(c3ccc(C)cc3)Nc3ncnn32)cc1 (stereo not drawn)	i	i	nt	10µM	i
O=C(Nc1cccc(NC(=O)c2ccccc2F)c1)c1ccccc1	i	i	i	i	i
CCCN1CCN(CCCNC(=O)c2ccc3nc(N4CCC(C)CC4)sc3c2)CC1	47	33	i	i	?
Cc1ccc(C(=O)/C=C/c2ccc3ncccc3c2)cc1	47	48	i	i	i
CNC1=C([N+](=O)[O-])CC([N+](=O)[O-])=C(N2CCNCC2)N1C	i	i	i	i	i
O=C(O)c1cc(N2CCCCC2)nc2ccccc12	nt	nt	i	nt	nt
CCc1nnc(NC(=O)OCc2ccccc2)s1	60.1	19.8	i	i	i
COc1ccc(OC)c(-c2csc(NC(=O)COC(=O)C3(C)CC3(Cl)Cl)n2)c1 (stereo not drawn)	nt	nt	i	?	i
CN1c2ccc([N+](=O)[O-])cc2N(C)C1(C)c1ccccc1 (stereo not drawn)	i	i	i	12µM	i
COc1cc(C(=O)NC2=NCCS2)cc(OC)c1OC	i	i	i	nt	i

High-throughput results from PubChem BioAssay.
